Screening results as filed in PubChem BioAssay.
A selection: hits, their analogues and other compounds. The true share with any hit is near 11%.
HPGD block – qHTS Assay for Inhibitors of HPGD (15-Hydroxyprostaglandin Dehydrogenase) | 15-hydroxyprostaglandin dehydrogenase [NAD(+)] (Homo sapiens), P15428 | purified HPGD, NADH fluorescence kinetic, PGE2 substrate | Potency, µM, for inactives: at the top dose activity change, negative = inhibition, hits mostly inhibitors | 150,000 compounds, 4.3% hits | AID 894, 2007; note: potency is the fitted concentration of half-maximal effect
Target sequence (P15428 whole entry, looked up): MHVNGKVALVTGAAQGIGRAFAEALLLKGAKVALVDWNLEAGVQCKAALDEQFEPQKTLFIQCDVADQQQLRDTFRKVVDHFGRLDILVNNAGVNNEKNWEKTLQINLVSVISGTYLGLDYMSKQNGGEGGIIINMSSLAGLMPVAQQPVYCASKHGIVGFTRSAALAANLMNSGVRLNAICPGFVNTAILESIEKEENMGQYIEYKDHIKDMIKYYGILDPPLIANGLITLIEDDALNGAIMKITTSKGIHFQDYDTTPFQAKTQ
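20 nM HPGD preincubated 15 min at room temperature with compound in 50 mM Tris-HCl pH 8, 0.01% Tween 20. Started with 1 mM NAD+ and 30 uM prostaglandin E2; NADH fluorescence (360/450 nm) read 5 times over 30-s intervals, last minus first.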
PNC inhibitor – High Content Assay for Compounds that inhibit the Assembly of the Perinucleolar Compartment; PC3M PTB-GFP, PNC prevalence imaging, 16 h; stronger effect = lower value; activity change (PNC), negative = inhibition, % at 10 µM; 140,000 compounds, 3.1% hits;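 active = readout at or below -70, meaning at least 70% loss of cells showing the perinucleolar compartment, a nuclear body marking cancer cells; inconclusive = readout between -30 and a set limit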;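 note: plate controls were DMSO wells for no effect and camptothecin positive control wells for full effect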
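Read-out is percentage of cells bearing a perinucleolar compartment, from automated 20x imaging of fixed, Hoechst-stained PC3M PTB-GFP cells. Cells were seeded 4 h, then exposed 16 h to compound (23 nl of library stock) in duplicate plates.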
ALDH1A1 block – qHTS Assay for Inhibitors of Aldehyde Dehydrogenase 1 (ALDH1A1); Purified ALDH1A1, NADH fluorescence, propionaldehyde substrate; Potency, µM (top dose mostly 75.3 µM), inactives show at the top dose activity, negative = inhibition, usual class: inhibitors; 220,000 compounds, 7.3% hits;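 note: potency is the fitted concentration of half-maximal effect; plate controls were no enzyme wells and a reference inhibitor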
An asterisk follows results filed as active; [ ] = another dose, or the depositor's remark. Unless noted, calls come from the whole dose curve; as a rule, active = well fitted inhibition curve with a large enough effect (not every such curve was filed as active); inconclusive = small, poorly fitted or top-dose-only effect, or another doubt; inactive = no such curve, though single readings can be large or run the other way. Unless noted, % is set by controls: 0 for no effect and ±100 for the full control effect.

Results for CC(C)c1ccc(C2C(C#N)=C(N)N3C(=C2C#N)Sc2ccccc23)cc1 (stereo unspecified) ?
HPGD block: inconclusive; PNC inhibitor: 45.3; ALDH1A1 block: 0.4%

Results for COc1c(C(=O)Nc2ccc(Cc3ccncc3)cc2)ccc2ccccc12 ?
HPGD block: -29.4%; PNC inhibitor: 16.4; ALDH1A1 block: inconclusive

What do the screens show for `O=C(Nc1ccc(O)c2c(=O)cc(-c3ccccc3Cl)oc12)c1ccccc1Cl`?
HPGD block: -1.7%; PNC inhibitor: 56.9; ALDH1A1 block: 12.2%

Results for Cc1ccc2cc(CN(Cc3ccc4c(c3)OCO4)Cc3nnnn3Cc3ccco3)c(=O)[nH]c2c1 ?
HPGD block: -27.7%; PNC inhibitor: inconclusive; ALDH1A1 block: 14.1µM*

Results for O=C(CSc1ccccc1)Nc1ccc(N2CCOCC2)cc1 ?
HPGD block: -7.8%; PNC inhibitor: 2.2; ALDH1A1 block: inconclusive

How did COc1ccc(OC)c(Nc2nc(-c3cccs3)cs2)c1 do in these assays?
HPGD block: -22.8%; PNC inhibitor: 15.4; ALDH1A1 block: -7.8%

How did Cc1cc(C(=O)CN(Cc2ccc(F)cc2)S(=O)(=O)c2ccc3c(c2)OCCO3)c(C)n1C do in these assays?
HPGD block: -11.9%; PNC inhibitor: -22.0; ALDH1A1 block: inconclusive

What do the screens show for `COC(=O)[C@@H](NC(=O)NCc1cccs1)C(C)C`?
HPGD block: -3.3%; PNC inhibitor: 11.2; ALDH1A1 block: -10.2%

How did Cn1c(N2CCOCC2)c(/C=N/OC(=O)c2ccc(F)cc2)c2ccccc21 do in these assays?
HPGD block: -7.7%; PNC inhibitor: -99.1*; ALDH1A1 block: -3.1%

Results for O=C(CSCc1ccccc1)Nc1cccc(C(=O)Nc2ccccc2C(=O)O)c1 ?
HPGD block: -26.9%; PNC inhibitor: 40.9; ALDH1A1 block: -9.9%

What do the screens show for `CCc1nn2c(=O)cc(COc3ccc(/C=C4\C(=N)N5N=C(C)SC5=NC4=O)cc3)nc2s1`?
ALDH1A1 block: 8.91µM*

Results for CCN(c1ccccc1)S(=O)(=O)c1cc(C(=O)Nc2ccccc2Cl)ccc1F ?
HPGD block: -1.5%; PNC inhibitor: inconclusive; ALDH1A1 block: 3.4%

Results for Cc1cc(-c2nc(C)c(C(=O)NN)s2)no1 ?
ALDH1A1 block: 10µM*

Results for CCOC(=O)CNC(=O)C1Cc2ccccc2CN1S(=O)(=O)c1cccs1 (stereo unspecified) ?
ALDH1A1 block: 1.8%

How did COC(=O)NC(c1ccc2c(c1)OCO2)C(C(=O)OC)C(=O)OC (stereo unspecified) do in these assays?
HPGD block: -0.4%; ALDH1A1 block: -4.1%

Results for CN(C1CCCCC1)S(=O)(=O)c1ccc(NC(=O)Cn2nc(-c3ccc(F)cc3)ccc2=O)cc1 ?
HPGD block: -14.8%; PNC inhibitor: inconclusive; ALDH1A1 block: 12.7%

What do the screens show for `CN(C)S(=O)(=O)c1ccc(Cl)c(NC(=O)c2ccncc2)c1`?
HPGD block: -2.0%; PNC inhibitor: 0.9; ALDH1A1 block: 11.2µM*

Results for COc1cc(C(=O)O)nc(OC)n1 ?
ALDH1A1 block: -4.8%

What do the screens show for `O=C(COc1ccc(S(=O)(=O)N2CCCC2)cc1)NCC1CCCO1` (stereo unspecified)?
ALDH1A1 block: -3.8%

How did CCOc1cnn(-c2cc(Oc3ccc(C)cc3)ncn2)c(=O)c1Cl do in these assays?
HPGD block: -8.4%; PNC inhibitor: -15.8; ALDH1A1 block: 11.2µM*

What do the screens show for `O=C(CSc1nnc(COc2ccc(Cl)cc2)o1)N1c2ccccc2CCc2ccccc21`?
HPGD block: 1.6%; PNC inhibitor: -17.0; ALDH1A1 block: 22.4µM*

What do the screens show for `CCCC(=O)OCC(=O)c1[nH]c(C)c(C(C)=O)c1C`?
ALDH1A1 block: 9.9%

How did COc1cc(OC)cc(C(=O)NNC(=O)c2cc3c(s2)CCCC3)c1 do in these assays?
ALDH1A1 block: 2.8%

Results for CCc1nnc(NC(=O)CSc2nnc(CNc3ccc(F)cc3)n2C2CCCCC2)s1 ?
HPGD block: -8.7%; PNC inhibitor: 44.3; ALDH1A1 block: 10µM*

How did CC(=O)Nc1ccc(/C=N/N2CCCCC2)cc1 do in these assays?
ALDH1A1 block: -2.9%

How did O=C(Nc1ccccc1)N1CCC2(CC1)CCN(C(=O)c1cccc(F)c1)CC2 do in these assays?
HPGD block: -5.4%; ALDH1A1 block: 1.7%

What do the screens show for `COc1ccc2c(c1OC)C(=O)N(c1cccc(C)c1)C2=O`?
HPGD block: -13.1%; PNC inhibitor: -1.5; ALDH1A1 block: 5.01µM*

Results for O=C(NC1CCCCC1)N1CCN(S(=O)(=O)c2ccc(F)cc2)CC1 ?
ALDH1A1 block: 5.9%

Results for O=C(c1ccc(N2CCCCC2)c([N+](=O)[O-])c1)N1CCOCC1 ?
HPGD block: -14.6%; PNC inhibitor: 87.1; ALDH1A1 block: 0.6%

What do the screens show for `CC(C)Oc1ccc(C(=O)NCc2ccco2)cc1`?
HPGD block: 17.8µM*; PNC inhibitor: 51.5; ALDH1A1 block: -8.2%

What do the screens show for `COC(=O)[C@@H](N)CS`?
HPGD block: -12.0%; PNC inhibitor: 13.8; ALDH1A1 block: 3.16µM*

How did CCCS(=O)(=O)N1CCCC(C(=O)NCC(OC)OC)C1 (stereo unspecified) do in these assays?
ALDH1A1 block: -7.0%

What do the screens show for `CCNC(=O)CCSc1nnc(-c2ccco2)o1`?
HPGD block: -2.4%; PNC inhibitor: 0.0; ALDH1A1 block: 8.4%

Results for OCC(O)CN1CCN(c2ccccc2)CC1 (stereo unspecified) ?
HPGD block: -7.2%; PNC inhibitor: 13.8; ALDH1A1 block: -7.3%

Results for Cc1sc(-c2ccncc2)nc1OC(=O)c1ccc(F)cc1F ?
ALDH1A1 block: 5.4%

How did Cc1ccc(NC(=O)C2Cc3ccccc3CN2C(=O)c2ccccc2)cc1Cl (stereo unspecified) do in these assays?
HPGD block: -2.5%; PNC inhibitor: -26.0; ALDH1A1 block: -4.7%

Results for COc1ccc(N2CCN(C(=S)Nc3cccc(C)c3)CC2)cc1 ?
HPGD block: -7.4%; PNC inhibitor: -4.8; ALDH1A1 block: 21.3%

How did CCCC(=O)Nc1sc(C(=O)Nc2cccc(N)c2)c(C)c1C(=O)OC do in these assays?
ALDH1A1 block: 0.1%

Results for CCOC(=O)C1CCN(Cc2nc3ccccc3c(=O)n2-c2ccc(F)cc2)CC1 ?
HPGD block: -13.5%; PNC inhibitor: 0.0; ALDH1A1 block: 10.9%

How did c1csc(C(c2nnnn2C2CCCC2)N2CCCC3(CCCCC3)C2)c1 (stereo unspecified) do in these assays?
HPGD block: -15.5%; PNC inhibitor: 29.3; ALDH1A1 block: inconclusive

Results for CCCc1cc(=O)[nH]c(SCC)n1 ?
HPGD block: -9.5%; PNC inhibitor: 45.7; ALDH1A1 block: 3.4%

How did Cc1ccc(C)n1-c1ccc(C(=O)Nc2ccccc2)cc1 do in these assays?
HPGD block: 15.8µM*; PNC inhibitor: -14.4; ALDH1A1 block: 28.2µM*

What do the screens show for `C=CCn1c(Cc2cccc3ccccc23)n[nH]c1=S`?
HPGD block: 28.2µM*; PNC inhibitor: -25.4; ALDH1A1 block: -7.9%

What do the screens show for `Cn1c(=O)cc(OCCCC(=O)N2CCCCC2)c2ccccc21`?
HPGD block: 7.08µM*; PNC inhibitor: -12.8; ALDH1A1 block: -4.5%

How did COc1ccc(N2CCN(Cc3nc4c(c(=O)[nH]c(=O)n4C)n3CC(C)=O)CC2)cc1 do in these assays?
HPGD block: -16.2%; PNC inhibitor: -90.2*; ALDH1A1 block: -1.9%
